Data: PMC4336329 (PLoS ONE, 2015)
Screen size: about 310,000 compounds; about 14,000 (4.5%) showed an effect of 50% or more. The effect is printed as a negative number. For the sample, strong results were picked, then their nearest neighbours and some compounds at random.

Each compound was assayed against human ether-à-go-go-related gene (hERG) potassium channel (human, UniProt Q12809) (assay: primary screen, population patch clamp on CHO cells stably expressing hERG; higher = less effect of the substance).
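Further: peak tail current of the secondary pulse compared with the same well before compound.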

Sequence of human ether-à-go-go-related gene (hERG) potassium channel (Q12809 whole entry, looked up): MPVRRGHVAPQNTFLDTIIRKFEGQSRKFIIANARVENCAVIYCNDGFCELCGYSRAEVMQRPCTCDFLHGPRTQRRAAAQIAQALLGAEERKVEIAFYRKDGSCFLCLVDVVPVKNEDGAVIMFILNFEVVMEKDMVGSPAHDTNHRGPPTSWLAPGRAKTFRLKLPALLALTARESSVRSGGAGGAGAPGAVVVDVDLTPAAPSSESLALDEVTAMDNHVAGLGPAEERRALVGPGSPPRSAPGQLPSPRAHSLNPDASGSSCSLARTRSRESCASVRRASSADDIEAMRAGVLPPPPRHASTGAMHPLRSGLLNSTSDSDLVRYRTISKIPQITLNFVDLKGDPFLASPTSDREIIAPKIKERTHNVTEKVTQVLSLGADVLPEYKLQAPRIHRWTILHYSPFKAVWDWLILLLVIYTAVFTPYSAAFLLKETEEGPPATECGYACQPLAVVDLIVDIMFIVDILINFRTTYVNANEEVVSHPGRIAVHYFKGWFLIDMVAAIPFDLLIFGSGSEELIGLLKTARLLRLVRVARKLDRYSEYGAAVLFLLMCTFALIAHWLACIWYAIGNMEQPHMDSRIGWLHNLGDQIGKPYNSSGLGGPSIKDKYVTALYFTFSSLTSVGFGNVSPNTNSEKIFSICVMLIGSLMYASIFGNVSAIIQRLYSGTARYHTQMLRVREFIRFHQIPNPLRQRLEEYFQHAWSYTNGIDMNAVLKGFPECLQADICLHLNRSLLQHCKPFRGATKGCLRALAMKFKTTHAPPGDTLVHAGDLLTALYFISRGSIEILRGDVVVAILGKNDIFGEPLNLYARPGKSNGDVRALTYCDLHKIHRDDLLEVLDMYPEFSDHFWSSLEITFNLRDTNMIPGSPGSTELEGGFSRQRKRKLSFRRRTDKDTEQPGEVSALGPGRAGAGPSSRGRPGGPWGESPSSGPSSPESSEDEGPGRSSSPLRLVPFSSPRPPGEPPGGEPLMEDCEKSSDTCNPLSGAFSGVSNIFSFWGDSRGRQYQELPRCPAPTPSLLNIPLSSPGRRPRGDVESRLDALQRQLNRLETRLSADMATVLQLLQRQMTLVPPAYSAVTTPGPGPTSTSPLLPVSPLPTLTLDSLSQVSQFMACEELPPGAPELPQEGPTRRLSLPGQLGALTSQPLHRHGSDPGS

SMILES | hERG current change (%, negative = inhibition) at 10uM
Cc1ccc(S(=O)(=O)NCc2ccc(N3CCN(C(=O)OC(C)(C)C)CC3)cc2)cc1 | 9.55%
CC(C)N(CCc1ccncc1)C(=S)Nc1ccc(F)c(Cl)c1 | -71.7%
Cc1cccc(Nc2nc(N)nc(CCl)n2)c1 | -0.698%
O=C1N(Cc2cccc(Cl)c2)C[C@@H]2C[C@@H](c3cccn3-c3cccnc3)N3CCC[C@@]123 | -35.7%
CC(C)C(NS(=O)(=O)/C=C/c1ccccc1)C(=O)NCc1ccc(F)cc1 (centres unmarked) | 25.3%
COc1cc(CN2CCN(CCCc3ccccc3)CC2CCO)cc(OC)c1 (centres unmarked) | -71.1%
O=C(CSc1nc2ccccc2c(=O)n1Cc1ccc(F)cc1)NCc1cccs1 | -14%
COc1ccc(C2c3c(ccc4ccccc34)Oc3ncn4nc(-c5ccco5)nc4c32)cc1 (centres unmarked) | -12.4%
CC(C)=CCN1CCN(Cc2cccn2-c2ncccn2)CC1CCO (centres unmarked) | -39.6%
CC12CC[C@H]3[C@@H](CCC4(O)C[C@H](O)CCC34/C=N/NC(=O)c3ccc(O)cc3)C1(O)CCC2C1=CC(=O)OC1 (some centres unmarked) | 15%
CCCOP(=O)(c1ccc(N(C)C)cc1)C(O)c1ccc(N(C)C)cc1 (centres unmarked) | 12.8%
N=c1c(C(=O)NCc2ccco2)cc2c(=O)n3ccccc3nc2n1Cc1ccc(Cl)cc1 | -77.1%
CC(=O)N(Cc1cccnc1)c1cccc(-c2nc3ccccc3s2)c1 | -51.1%
COc1ccc(C(c2nnnn2Cc2ccccc2)N2CCN(c3ccccc3)CC2)cc1.Cl (centres unmarked) | -6.94%
CC(=O)c1ccc(NC(=O)Cn2cnc(S(=O)(=O)N3CCC(C)CC3)c2)cc1 | 21.4%
Cc1cccc(CN2CCCC(C(=O)c3cccc(OC(C)C)c3)C2)n1 (centres unmarked) | -40%
CCc1c(C)nc2ncnn2c1N1CCCC(C(=O)Nc2cc(F)ccc2C)C1 (centres unmarked) | -40.6%
OCC[C@@H]1C[C@@H](O)[C@H](O)[C@@]2(Cc3ccccc3CCO2)O1 | 11%
CN(C)C(=O)c1cc(Cl)ccc1Sc1cc(Cl)ccc1Cl | -6.03%
CCOc1ccc2nc(SCC(=O)NCc3ccccc3)[nH]c2c1 | 2.63%
O=C(c1cccc([N+](=O)[O-])c1)N1CCN(C/C=C/c2ccccc2)CC1 | -65.9%
CCN1CCc2c(C#N)c(N3CCOCC3)nc(N3CCOCC3)c2C1 | 5.21%
CCOc1ccc(NC(=O)N(CCC(C)C)C2CCN(C(C)=O)CC2)cc1 | -9.87%
